Bioassay records deposited in PubChem BioAssay by National Center for Advancing Translational Sciences (NCATS).
HT1080NT lethal = kills 2HG-producing HT-1080-NT fibrosarcoma cells; actives 1.6% (n = 360,000); Potency, µM (doses to about 46.1 µM), for inactives: at the top dose activity, negative = less viability, actives largely listed as cytotoxic; HT-1080-NT fibrosarcoma viability, CellTiter-Glo ATP luminescence, 48 h;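 further: NT is the 2HG producing partner of a matched IDH1 knockdown line; 0% = DMSO-treated cells and -100% = media-only wells without cells; nearly all actives have a fitted effect of over 55% in size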
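Luminescent CellTiter-Glo readout after 48 hours of compound exposure at 37 degrees C defined viability of HT-1080-NT cells. Activity was normalized to DMSO wells and cell-free media wells; concentration-response curves were fitted and assigned curve classes.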
TGFb inhibitor = blocks TGF-b signaling; HepG2 CAGA-GFP TGF-b/SMAD3 reporter, GFP fluorescence, 18 h; TGF-beta stimulated, 500 pg/mL final; Potency, µM (series often up to 46.1 µM), without a hit: top-dose activity, negative = inhibition, actives largely listed as inhibitors; actives 1.2% (n = 410,000); AID 588855; further: on the % scale 0 is the no-effect control and ±100 the full control effect; nearly all actives have a fitted effect of over 65% in size
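GFP signal (ex488/em500-530) from TGF-beta-stimulated HEPG2 CAGA-GFP cells, 500 pg/mL final, 18 h at 37 degrees C in DMEM plus 1% FBS, normalized to unstimulated and DMSO-stimulated controls.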
KB-V1 cytotox = KB-V1 MDR subline cytotoxicity | KB-V1 MDR cells viability, CellTiter-Glo, 72 h | Potency, µM (highest dose often 46.1 µM), usual class: cytotoxic | actives 3.4% (n = 400,000); further: on the % scale 0 is the no-effect control and ±100 the full control effect; nearly all actives have a fitted effect of over 60% in size
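In this primary screen, KB-V1 cells overexpressing P-gp are incubated with library compounds (lowest to highest concentration) for 72 h at 37 degrees C before a luminescent ATP viability read.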
HT1080 IDH1KD tx = kills HT-1080 cells with IDH1 knockdown; HT-1080 IDH1 knockdown viability, ATP luminescence, 48 h; Potency, µM (highest dose often 46.1 µM), without a hit: at the top dose activity, negative = toxicity, usual class: cytotoxic; actives 2% (n = 360,000); AID 686971;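 further: 0% = DMSO wells and -100% = cell-free medium wells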
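Cytotoxicity counter-line: IDH1KD HT-1080, 48 h, CellTiter-Glo. Curves classed by r2, magnitude and activity.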
HepG2 viability = kills HepG2 cells in TGF-b inhibitor counter-screen | Potency, µM (titrated, usually from 46.1 µM), for the others: top-dose activity change, negative = cytotoxicity, most hits filed as cytotoxic | actives 0.76% (n = 410,000) | HepG2 CAGA-GFP viability, ATP luminescence, 18 h
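CellTiter-Glo luminescence gave cytotoxicity after 18 hours at 37 degrees C. The cells were HepG2 CAGA-GFP in 1% FBS DMEM, stimulated with 500 pg/mL TGF-beta after compound addition. %Activity was normalised to no-cell wells (complete cell-killing) and DMSO (no toxicity), and curves were fitted and classified.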
KB-3-1 tox = KB-3-1 parental cell cytotoxicity. KB-3-1 viability, CellTiter-Glo ATP luminescence, 72 h. actives 1.4% (n = 400,000). Potency, µM (top dose mostly 46.1 µM), actives largely listed as cytotoxic. AID 1347075; further: on the % scale 0 is the no-effect control and ±100 the full control effect; nearly all actives have a fitted effect of over 60% in size
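Screening of KB-3-1 cells (DMEM, 10% FBS, phenol-red free) ran from lowest to highest compound concentration; after 72 h at 37 °C viability was read luminescently and curves fitted.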
Active calls of the source: *; i = inactive; u = inconclusive; x = no result shown. Compounds with a hit are over-represented: about 6.6% of the library has one in this group of screens. The call rests on the fitted dose curve; in most records, active means well fitted curve in the direction sought with a large enough effect; inconclusive means small, poorly fitted or top-dose-only effect, or another doubt; inactive means no such curve, though single readings can be large; an effect the other way counts as inactive or inconclusive. Potency means the concentration at half of the fitted maximal effect.

SMILES	HT1080NT lethal	TGFb inhibitor	KB-V1 cytotox	HT1080 IDH1KD tx	HepG2 viability	KB-3-1 tox
Clc1nc(-c2ccccn2)nc2scc(-c3ccccc3)c12	u	u	11.6µM*	u	1.7%	u
COc1ccc(-n2c(=O)c(CCC(=O)N3CCC(C)CC3)nc3ccccc32)cc1	-1.4%	-13.7%	i	-0.5%	-10.5%	i
CCc1cc2c(=O)c(-c3cnn(-c4ccccc4)c3)c(C)oc2c(CN2CCCCC2)c1O	u	11.6%	i	u	-58.1%	i
C=C(C)COc1ccc(-c2[nH]ncc2Oc2cccc(OC)c2)c(O)c1	23.1µM*	u	u	u	17.8µM*	i
Cc1cc(Cl)ccc1Oc1ncc(-c2ccc(Cl)cc2)cn1	-5.2%	u	18.4µM*	-8.0%	-62.6%	i
Cc1ccc(S(=O)(=O)Nc2ccccc2/C=N/c2nc3ccccc3n2C(C)C)cc1	18.4µM*	u	i	14.6µM*	-28.8%	i
Clc1ccc(CNc2ccc(CNc3ncn[nH]3)cc2)c(Cl)c1	-9.1%	-3.4%	i	u	-11.0%	i
CN1C(=O)C2C3c4ccccc4C(c4ccccc43)[C@@H]2C1=O (stereo not given in full)	8.7%	0.0%	i	6.0%	-1.0%	i
C/C(N=Nc1nc2ccccc2s1)=N\Nc1ccccc1O	13µM*	11.2µM*	i	14.6µM*	-97.4%	u
Cc1cccc(CNC(=O)Cn2ccc3cc(S(=O)(=O)N4CCC(C)CC4)ccc32)c1	x	-5.6%	i	x	-9.6%	i
CCOc1ccccc1N1CCN(C(=O)CC(C)C)CC1	14.2%	1.2%	23.1µM*	16.3%	-4.3%	i
CC(=O)Nc1cccc(NC(=O)c2c(-c3ccccc3)c(-c3ccccc3)nn(C)c2=O)c1	x	-24.3%	x	x	0.9%	x
COc1ccc(NC(=O)N(C)[C@H]2C[C@H]3c4[nH]c5ccc(-c6ccc7c(c6)OCO7)cc5c4CCN3C[C@H]2[C@H](C)O)cc1	23.1µM*	u	i	23.1µM*	-82.9%	u
Clc1ccc(Cn2nc(-c3ccccc3)nc2-c2ccccc2)cc1	-7.4%	-29.8%	i	-1.0%	-16.9%	i
CC1CC(NC(=O)c2c(O)nc3sccn3c2=O)CC(C)(C)C1 (stereo not given)	-18.9%	7.9%	18.4µM*	-24.1%	4.3%	i
CC(=O)c1c(C)[nH]c(C(=O)OCC(=O)Nc2cccc(S(=O)(=O)N3CCCC3)c2)c1C	6.0%	-25.2%	u	-24.0%	-0.2%	2.31µM*
C/C(=N/NC(=O)COc1cc(C)ccc1C(C)C)C(=O)O	u	-9.3%	i	6.51µM*	-2.9%	i
On1onc2c3cc(-c4ccccc4)nc3ccc21	-23.7%	u	14.6µM*	u	-18.8%	i
COCCCNCCCCOc1ccc(OCc2ccccc2)cc1	u	u	i	u	-116.1%	i
COc1cc(OC)c(NC(=O)CN2C(=O)CCn3nc(-c4cccn4C)cc32)cc1Cl	x	13.4%	i	x	2.5%	i
O=C(NCc1ccc(F)cc1)C1CCN(S(=O)(=O)c2ccc3c(c2)CCCN3C(=O)C2CCC2)CC1	x	u	i	x	-37.1%	u
Cc1cc(C)c(C)c(S(=O)(=O)N2CCC(C(=O)N(C)Cc3nc4ccccc4c(=O)[nH]3)CC2)c1C	-12.0%	u	23.1µM*	u	-0.4%	i
CCn1nc(C)c(CCN(C)C(=O)Nc2cc(C)cc(C)c2)c1C	x	-1.3%	i	x	2.0%	i
COc1ccc(/C(C)=N/Nc2nncc3ccccc23)cc1	3.5%	u	i	1.6%	-5.4%	i
